Reference: PubChem BioAssay AID1159580 (chemical genetic matrix, 2015)
Out of some 5,500 compounds screened, about 2,000 (36%) were called active. Roughly 18% stayed inconclusive and do not appear here. No stated cut-off is given here; in the data, active means normalized growth mostly below about 0.91 (no sharp cut-off); inconclusive means no clear call, values can overlap the other calls; inactive means mostly above about 0.92. The list shows a part of the results.

Experiment: chemical genetic growth profiling, strain panel (AID 1159580);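 further: tested at 20 µM; growth read once vehicle control cultures reached saturation at 30 °C; 1 = growth at the plate median or of vehicle wells; lower values mean less growth of the strain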
Details: S. cerevisiae deletion strains, growth OD

Measured: normalized growth

C=C1CCC2C(CC2(C)C)C(=C)CC/C1=N\O (stereo not drawn)
inactive: locus YAL013W, strain DEP1, active compounds read low 1 | locus YAL021C, strain ccr4, active compounds read low 1.04 | locus YAL026C, strain drs2, active compounds read low 1.01 | locus YAL030W, strain snc1, active compounds read low 1 | locus YBL061C, strain skt5, active compounds read low 0.999 | locus YBR009C, strain hhf1, active compounds read low 0.99 | locus YBR021W, strain FUR4, active compounds read low 0.89 | locus YBR023C, strain chs3, active compounds read low 1.01 | locus YBR171W, strain sec66, active compounds read low 0.993 | locus YBR229C, strain ROT2, active compounds read low 1.02 | locus YBR231C, strain swc5, active compounds read low 1.01 | locus YBR279W, strain paf1, active compounds read low 1.01 | locus YCL011C, strain gbp2, active compounds read low 0.997 | locus YCL016C, strain dcc1, active compounds read low 0.994 | locus YCL029C, strain bik1, active compounds read low 0.983 | locus YCL061C, strain MRC1, active compounds read low 0.992 | locus YCL069W, strain vba3, active compounds read low 1.01 | locus YCR088W, strain abp1, active compounds read low 1 | locus YDL005C, strain med2, active compounds read low 0.994 | locus YDL035C, strain GPR1, active compounds read low 0.87 | locus YDL040C, strain nat1, active compounds read low 0.998 | locus YDL074C, strain BRE1, active compounds read low 0.82 | locus YDL101C, strain DUN1, active compounds read low 0.986 | locus YDL134C, strain PPH21, active compounds read low 1.01 | locus YDL185W, strain tfp1, active compounds read low 0.978 | locus YDR001C, strain nth1, active compounds read low 1 | locus YDR069C, strain doa4, active compounds read low 0.995 | locus YDR101C, strain arx1, active compounds read low 0.947 | locus YDR137W, strain rgp1, active compounds read low 0.949 | locus YDR150W, strain NUM1, active compounds read low 1.03 | locus YDR159W, strain sac3, active compounds read low 0.977 | locus YDR195W, strain ref2 1.01 | locus YDR297W, strain sur2, active compounds read low 1.01 | locus YDR334W, strain swr1, active compounds read low 1 | locus YDR335W, strain msn5, active compounds read low 1 | locus YDR388W, active compounds read low 0.964 | locus YDR392W, strain spt3, active compounds read low 0.839 | locus YDR502C, strain sam2, active compounds read low 0.927 | locus YEL003W, strain gim4, active compounds read low 1 | locus YEL037C, strain rad23, active compounds read low 0.993 | locus YEL061C, strain CIN8 (second series), active compounds read low 1.01 | locus YEL061C, strain CIN8, active compounds read low 1.01 | locus YER015W, strain faa2, active compounds read low 1.01 | locus YER016W, strain bim1, active compounds read low 1 | locus YER110C, active compounds read low 1.02 | locus YER111C, strain swi4, active compounds read low 1 | locus YER155C, strain BEM2 (second series), active compounds read low 1 | locus YER155C, strain BEM2, active compounds read low 0.992 | locus YER167W, strain BCK2, active compounds read low 0.915 | locus YFR010W, strain ubp6, active compounds read low 1 | locus YGL167C, strain pmr1, active compounds read low 0.996 | locus YGL173C, strain kem1, active compounds read low 1 | locus YGL227W, strain vid30, active compounds read low 1 | locus YGL240W, strain doc1, active compounds read low 1 | locus YGL248W, strain PDE1, active compounds read low 1.02 | locus YGL253W, strain hxk2, active compounds read low 1 | locus YGR078C, strain PAC10, active compounds read low 0.954 | locus YGR135W, strain pre9, active compounds read low 0.924 | locus YGR252W, strain gcn5, active compounds read low 0.799 | locus YHR013C, strain ard1, active compounds read low 1.04 | locus YHR027C, strain rpn1, active compounds read low 0.999 | locus YHR030C, strain SLT2, active compounds read low 0.983 | locus YHR079C, strain IRE1 (second series), active compounds read low 0.962 | locus YHR094C, strain hxt1, active compounds read low 0.998 | locus YHR129C, strain ARP1, active compounds read low 0.992 | locus YHR142W, strain chs7, active compounds read low 1 | locus YHR200W, strain rpn10, active compounds read low 0.971 | locus YIL066C, strain RNR3, active compounds read low 0.908 | locus YIL073C, strain SPO22, active compounds read low 1.08 | locus YIL125W, strain kgd1, active compounds read low 0.993 | locus YIR030C, strain dcg1, active compounds read low 0.993 | locus YJL092W, strain hpr5, active compounds read low 0.996 | locus YJL095W, strain BCK1 (second series), active compounds read low 1 | locus YJL095W, strain BCK1, active compounds read low 0.843 | locus YJL115W, strain asf1, active compounds read low 0.998 | locus YJL129C, strain trk1, active compounds read low 0.994 | locus YJL134W, strain LCB3, active compounds read low 1.01 | locus YJL154C, strain vps35, active compounds read low 1 | locus YJL164C, strain tpk1, active compounds read low 1 | locus YJL166W, strain qcr8, active compounds read low 1.01 | locus YJL168C, strain set2, active compounds read low 0.998 | locus YJL187C, strain SWE1 (second series), active compounds read low 0.973
active: locus YDL192W, strain arf1, active compounds read low 0.884 | locus YDR162C, strain NBP2, active compounds read low 0.735 | locus YDR318W, strain mcm21, active compounds read low 0.911 | locus YGL078C, strain dbp3, active compounds read low 0.922 | locus YGL086W, strain mad1, active compounds read low 0.923 | locus YGR229C, strain SMI1, active compounds read low 0.738
